Data as given in publication PMC4081100, “A DNA-binding-site landscape and regulatory network analysis for NAC transcription factors in Arabidopsis thaliana”.

Tests used:
Assay in all cases: universal protein binding microarray (PBM); transcription factors of Arabidopsis thaliana; high values mean tight binding
GST-ANAC019 NAC domain = target: T1, GST-ANAC019 NAC domain (Arabidopsis thaliana, UniProt Q9C932 14-162); settings: protein: recombinant; tags: GST; chain copies: 2; dsDNA, one strand shown
T1 sequence: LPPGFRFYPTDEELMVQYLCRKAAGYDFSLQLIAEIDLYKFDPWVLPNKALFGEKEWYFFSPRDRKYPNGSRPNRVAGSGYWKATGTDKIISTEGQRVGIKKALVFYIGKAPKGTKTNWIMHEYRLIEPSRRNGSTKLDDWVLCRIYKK
Method in brief: (§1)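 For zinc-finger proteins, zinc acetate was added while GST-tagged NAC-domain, full-length or DNA-binding-domain proteins were induced in cells. Purification used glutathione–Sepharose 4B, and quantification used A280 or anti-GST western blot. Custom all-10-mer Agilent 4 × 180K arrays, made double-stranded by primer extension, each received a protein at 200 to 500 nM final in duplicate. Scoring covered gapped and ungapped 8-mers, with binding given as the normalised enrichment score (E-score).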

GST-ANAC055(1-171) = target: T2, GST-ANAC055(1-171) (Arabidopsis thaliana, UniProt Q9LDY8 1-171); settings: protein: recombinant; tags: GST; chain copies: 2; dsDNA, one strand shown
T2 sequence: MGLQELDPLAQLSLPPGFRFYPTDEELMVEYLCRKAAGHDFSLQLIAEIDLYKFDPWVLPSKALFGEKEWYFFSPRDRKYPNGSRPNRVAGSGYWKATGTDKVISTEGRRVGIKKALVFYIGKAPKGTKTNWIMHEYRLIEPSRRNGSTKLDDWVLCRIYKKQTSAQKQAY
Method in brief: as §1

GST-ATAF1 NAC domain = target: T3, GST-ATAF1 NAC domain (Arabidopsis thaliana, UniProt Q39013 7-158); settings: protein: recombinant; tags: GST; chain copies: 2; dsDNA, one strand shown
T3 sequence: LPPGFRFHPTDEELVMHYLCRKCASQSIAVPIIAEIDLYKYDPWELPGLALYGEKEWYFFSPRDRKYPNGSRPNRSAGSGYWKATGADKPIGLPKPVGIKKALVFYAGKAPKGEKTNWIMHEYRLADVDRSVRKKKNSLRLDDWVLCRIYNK
Method in brief: as §1

[1] = target: T4, GST-ANAC092(1-285) full length (Arabidopsis thaliana, UniProt Q9FKA0 1-285); settings: protein: recombinant; tags: GST; chain copies: 2; dsDNA, one strand shown
T4 sequence: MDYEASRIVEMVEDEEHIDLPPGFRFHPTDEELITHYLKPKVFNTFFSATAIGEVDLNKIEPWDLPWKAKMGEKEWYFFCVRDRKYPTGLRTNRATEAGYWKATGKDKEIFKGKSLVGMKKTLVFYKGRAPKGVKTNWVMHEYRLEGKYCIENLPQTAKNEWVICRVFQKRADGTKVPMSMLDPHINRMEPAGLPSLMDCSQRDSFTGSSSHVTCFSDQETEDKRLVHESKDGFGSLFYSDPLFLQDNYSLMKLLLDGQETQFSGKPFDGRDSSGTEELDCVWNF
Method in brief: as §1

GST-SND1(1-203) = target: T5, GST-SND1(1-203) (Arabidopsis thaliana, UniProt Q9LPI7 1-203); settings: protein: recombinant; tags: GST; chain copies: 2; dsDNA, one strand shown
T5 sequence: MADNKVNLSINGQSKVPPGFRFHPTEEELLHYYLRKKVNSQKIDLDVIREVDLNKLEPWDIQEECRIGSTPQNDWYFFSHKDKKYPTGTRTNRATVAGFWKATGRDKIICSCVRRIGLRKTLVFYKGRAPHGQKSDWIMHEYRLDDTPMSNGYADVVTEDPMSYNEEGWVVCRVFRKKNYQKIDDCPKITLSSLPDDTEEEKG
Method in brief: as §1

GST-VND3 NAC domain = target: T6, GST-VND3 NAC domain (Arabidopsis thaliana, UniProt Q9FH59 12-162); settings: protein: recombinant; tags: GST; chain copies: 2; dsDNA, one strand shown
T6 sequence: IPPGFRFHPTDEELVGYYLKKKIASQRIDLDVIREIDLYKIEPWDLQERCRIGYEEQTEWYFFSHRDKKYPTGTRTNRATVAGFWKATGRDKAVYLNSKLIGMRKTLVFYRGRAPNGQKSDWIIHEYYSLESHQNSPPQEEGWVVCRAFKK
Method in brief: as §1

GST-VND7 NAC domain = target: T7, GST-VND7 NAC domain (Arabidopsis thaliana, UniProt Q9C8W9 9-158); settings: protein: recombinant; tags: GST; chain copies: 2; dsDNA, one strand shown
T7 sequence: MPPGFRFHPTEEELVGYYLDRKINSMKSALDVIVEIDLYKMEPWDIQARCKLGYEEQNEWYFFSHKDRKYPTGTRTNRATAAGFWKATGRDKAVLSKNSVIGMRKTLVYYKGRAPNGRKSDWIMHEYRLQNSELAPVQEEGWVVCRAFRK
Method in brief: as §1

GST-WRKY1(266-371) = GST-WRKY1(266-371) (Arabidopsis thaliana, UniProt Q9SI37 266-371); settings: protein: recombinant; tags: GST; dsDNA, one strand shown
Method in brief: as §1

GST-ANAC092(1-176) = target: T8, GST-ANAC092(1-176) (Arabidopsis thaliana, UniProt Q9FKA0 1-176); settings: protein: recombinant; tags: GST; chain copies: 2; dsDNA, one strand shown
T8 sequence: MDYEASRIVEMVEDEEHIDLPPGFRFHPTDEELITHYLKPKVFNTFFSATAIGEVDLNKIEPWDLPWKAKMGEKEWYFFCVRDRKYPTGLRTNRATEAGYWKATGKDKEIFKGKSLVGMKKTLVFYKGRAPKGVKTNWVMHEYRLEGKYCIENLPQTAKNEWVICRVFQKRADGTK
Method in brief: as §1

GST-NAP(1-166) = target: T9, GST-NAP(1-166) (Arabidopsis thaliana, UniProt O49255 1-166); settings: protein: recombinant; tags: GST; chain copies: 2; dsDNA, one strand shown
T9 sequence: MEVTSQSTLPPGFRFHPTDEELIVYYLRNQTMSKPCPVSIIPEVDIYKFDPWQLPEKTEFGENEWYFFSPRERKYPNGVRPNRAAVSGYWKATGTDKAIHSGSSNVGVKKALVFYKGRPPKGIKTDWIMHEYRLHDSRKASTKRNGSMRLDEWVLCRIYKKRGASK
Method in brief: as §1

GST-NST2(1-184) = target: T10, GST-NST2(1-184) (Arabidopsis thaliana, UniProt Q9M274 1-184); settings: protein: recombinant; tags: GST; chain copies: 2; dsDNA, one strand shown
T10 sequence: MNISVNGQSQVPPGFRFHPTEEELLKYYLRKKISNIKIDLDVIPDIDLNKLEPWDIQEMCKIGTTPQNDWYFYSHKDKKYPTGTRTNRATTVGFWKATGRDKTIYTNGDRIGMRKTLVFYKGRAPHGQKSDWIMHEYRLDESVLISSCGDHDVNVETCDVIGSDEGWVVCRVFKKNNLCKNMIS
Method in brief: as §1

GST-NTL8 NAC domain = target: T11, GST-NTL8 NAC domain (Arabidopsis thaliana, UniProt Q9XIN7 14-156); settings: protein: recombinant; tags: GST; chain copies: 2; dsDNA, one strand shown
T11 sequence: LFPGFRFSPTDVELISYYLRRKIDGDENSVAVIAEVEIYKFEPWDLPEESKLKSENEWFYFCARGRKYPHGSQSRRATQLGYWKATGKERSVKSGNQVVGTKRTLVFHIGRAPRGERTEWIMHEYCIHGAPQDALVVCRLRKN
Method in brief: as §1

GST-NTL6(1-168) = GST-NTL6(1-168) (Arabidopsis thaliana, UniProt Q9SCK6 1-168); settings: protein: recombinant; tags: GST; chain copies: 2; dsDNA, one strand shown
Method in brief: as §1

GST-NTL6(1-168), sequence (Q9SCK6 1-168): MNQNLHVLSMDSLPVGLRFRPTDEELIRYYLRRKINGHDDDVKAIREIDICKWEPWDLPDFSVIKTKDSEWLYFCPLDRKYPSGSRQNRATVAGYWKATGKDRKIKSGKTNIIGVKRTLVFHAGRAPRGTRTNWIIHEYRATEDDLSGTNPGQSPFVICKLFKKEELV
GST-WRKY1(266-371), sequence (Q9SI37 266-371): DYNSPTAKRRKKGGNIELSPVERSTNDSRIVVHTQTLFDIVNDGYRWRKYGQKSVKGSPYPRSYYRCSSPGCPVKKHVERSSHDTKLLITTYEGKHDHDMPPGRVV

Sequence	binding signal (GST-ANAC019 NAC domain) [E-score]	binding signal (GST-ANAC055(1-171)) [E-score]	binding signal (GST-ATAF1 NAC domain) [E-score]	binding signal [1] [E-score]	binding signal (GST-SND1(1-203)) [E-score]	binding signal (GST-VND3 NAC domain) [E-score]	binding signal (GST-VND7 NAC domain) [E-score]	binding signal (GST-WRKY1(266-371)) [E-score]	binding signal (GST-ANAC092(1-176)) [E-score]	binding signal (GST-NAP(1-166)) [E-score]	binding signal (GST-NST2(1-184)) [E-score]	binding signal (GST-NTL8 NAC domain) [E-score]	binding signal (GST-NTL6(1-168)) [E-score]
GACTTTTA	0.0971	0.051	0.17	0.141	0.0841	0.0985	0.149	0.414					
AATAGCGT		0.138	0.114	0.412	0.383	0.119	0.191	0.0558	0.39	0.121	0.261		
GACGCAAA	0.0555		0.0741	0.411	0.289	0.135	0.099	0.117	0.382	0.233	0.123		
ACACTCAA	0.116	0.174	0.17	0.448	0.264	0.092	0.185	0.133	0.425	0.07	0.184	0.0774	
CGTCAACG	0.109		0.0746	0.159	0.0973	0.0692	0.0989	0.47	0.117	0.108			
CGTGCACG	0.464	0.424	0.304	0.418	0.0947	0.426	0.391	0.0812	0.354	0.378	0.221	0.0868	
GTTGACTA	0.079	0.0652	0.103	0.133	0.062	0.158	0.0849	0.49					0.072
ACGTCTCC	0.411	0.353	0.368	0.33	0.182	0.34	0.322	0.0802	0.21	0.273	0.167	0.052	
ACGCAACC	0.455	0.421	0.428	0.492	0.481	0.416	0.443	0.107	0.483	0.478	0.434	0.146	
ACACGGAA	0.486	0.481	0.376	0.458	0.057	0.467	0.479		0.464	0.45	0.328		0.0747
GTCAACAC	0.138	0.173	0.092	0.23	0.134	0.133	0.154	0.478	0.238	0.163	0.134		
GTGACGTA	0.375	0.36	0.39	0.452	0.467	0.365	0.413		0.447	0.417	0.311		0.0989
AGACACGC	0.0909	0.0867	0.165	0.42	0.215	0.0792	0.165	0.084	0.364	0.0846	0.107	0.0629	
CACGTAAA	0.43	0.414	0.332	0.431	0.289	0.414	0.346		0.425	0.35	0.293		0.0987
TAAGCAAA	0.113	0.208	0.202	0.308	0.409	0.248	0.252		0.201	0.103	0.291	0.241	0.431
TGCCGTAA	0.448	0.408	0.436	0.433	0.457	0.437	0.449		0.432	0.402	0.328	0.324	0.114
ATACGTAT	0.281	0.379	0.231	0.37	0.211	0.347	0.293		0.156	0.445	0.186		0.12
AAGGTAAC	0.141	0.185	0.142	0.285	0.188	0.154	0.194		0.233	0.151	0.232	0.441	0.309
